This is part of a sample that, as a whole, favours compounds with a hit. Of some 83,000 tested, about 20% had one in any assay.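 Interpretation: 100, growth as untreated; towards 0, rising growth inhibition; 0, no net growth; 0 to -100, cell death. Compounds scoring below 10 were considered active.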 Values without a mark were called inactive. The source made the active and inactive calls.
The compounds below were run on HCT-15 colon (assay: NCI-60 one-dose screen, 48 h (100 = growth as untreated, 0 = no growth, -100 = all killed)). Settings: 10 µM unless noted.

SMILES	growth
NC1=NC(=O)NC1(c1ccccc1)c1ccccc1	97.5%
N#C/C(C(=O)c1ccccc1)=C1/C(=O)Nc2ccccc21	106%
CN(Cc1cccc(C(F)(F)F)c1)C(=O)[C@@H](CC(=O)N1CCC(N2CCCCC2)CC1)N1C(=O)[C@@H](N2C(=O)OC[C@@H]2c2ccccc2)[C@H]1/C=C/c1ccccc1	94.1%
CCOc1ccc(S(=O)(=O)Nc2ccc3c(c2)N(S(=O)(=O)CC)CCC3)cc1	89.9%
CCOC(=O)C(=Cc1ccccc1[N+](=O)[O-])C(=O)OCC	5.68% (active)
COc1cc(/C=C/C(=O)/C=C/c2ccc(-n3ccnc3C)cc2)ccc1O	82.4%
CCOC(=O)CC(c1ccccc1)C(C#N)c1ccccc1 (stereo not given)	103%
Cc1ccc(C2=C/C(=C/c3ccc(Br)cc3)C(=O)N2CCc2ccc(S(N)(=O)=O)cc2)cc1	99.8%
Cc1ccc(NC(=O)N[C@@H](Cc2cc(F)cc(F)c2)C(=O)N[C@@H]2C(=O)N3CCC[C@H]3C(=O)N3CCCC[C@H]3C(=O)N[C@@H](C)C(=O)N3C[C@H](C)C[C@H]3C(=O)O[C@H]2C)cc1	14.7%
C=C(C)[C@@H]1CC[C@]2(C)[C@H](CC[C@@H]3[C@@H]([C@@](C)(O)CCC=C(C)C)CC[C@]32C)[C@@]1(C)CCC(=O)O	-15.9% [100 µM] (active)
C=CCCCCCCCCC(=O)OC(C)C	99.1%
O=C1Nc2ccccc2/C1=C/C(=O)c1ccc(N2CCCCC2)cc1	79.8%
O=C(N=c1n(-c2ccccc2)nc2n1CCN2C1=NCCN1C(=O)c1ccc(Cl)cc1)c1ccc(Cl)cc1	57%
CC1=CC[C@@H]2C(C)(C)[C@@H](O)CC[C@@]2(C)[C@@H]1COc1ccc2ccc(=O)oc2c1	29.4%
CSc1nc2sc3cc(Cl)c(Cl)cc3n2c(=N)c1C#N	104%
COc1ccc(C(=O)CCC(=O)O)cc1	77.6%
O=C(CCNCc1ccccc1)c1ccccc1	106%
NC(=O)CC1C=CCC1 (stereo not given)	99.5%

SMILES	growth
CCNc1cc2c(cc1Br)-c1ccccc1C2=O	77.6%
O=C(O)c1cn(C2CC2)c2cc(N3CCN(Cc4c(O)ccc5ccccc45)CC3)c(F)cc2c1=O	5.61% (active)
CCOC(=O)COc1ccc2c(c1)O/C(=C\c1ccc(O)cc1)C2=O	101%
Nc1cc(NN=C(c2ccc(O)cc2)c2ccc(O)cc2)c([N+](=O)[O-])cc1[N+](=O)[O-]	4.01% (active)
CCCCCCNC(=O)Nc1ncnc2c1ncn2-c1ccccc1	95.2%
C[C@]12CCc3c(ccc4cc(O)ccc34)[C@@H]1CC[C@H]2O	93.4%
Nc1nc(Nc2ccccc2)c2ncn(Cc3ccc4c(c3)OCO4)c2n1	23.1%
COc1ccc(OC)c(NC=O)c1	103%
Fc1cc2[nH]ncc2c2c3c(c(-c4cn[nH]c4)nc12)CCCC3	4.51% (active)
CCN(CC)CCCCCCNc1cccc2cc(Br)cnc12	84.7%
O=C(CSc1nc2ccc([N+](=O)[O-])cc2[nH]1)Nc1cccc(Cl)c1	23.3%
CCN(CC)CCCOc1ccc2c(c1)O/C(=C\c1cccc(OC)c1)C2=O	53.5%
CC1(C)C(=O)/C(=C\c2ccco2)C[C@]2(C)[C@H]3CC=C4[C@@H]5C[C@](C)(C(=O)O)CC[C@]5(C)CC[C@@]4(C)[C@]3(C)CC[C@@H]12	-86.4% [100 µM] (active)
C=C(C)[C@@H]1CC[C@]2(C(=O)NCCCCCCN(CCCN)CCCN)CC[C@]3(C)[C@H](CC[C@@H]4[C@@]5(C)CC[C@H](OCCCN)C(C)(C)[C@@H]5CC[C@]43C)[C@@H]12	81.8% [100 µM]
C=C(C)[C@@H]1CC[C@]2(COC(=O)c3ccccc3C(=O)O)CC[C@]3(C)[C@H](CC[C@@H]4[C@@]5(C)CC[C@H](OC(=O)c6ccccc6C(=O)O)C(C)(C)[C@@H]5CC[C@]43C)[C@@H]12	18.1% [100 µM]
COc1ccc2c(c1)c(-c1noc(-c3cn(C)c4ncc(F)cc34)n1)cn2C	84.7%
c1ccc(-c2nnc(-c3c[nH]c4ncccc34)s2)cc1	83.4%

Reference: PubChem BioAssay (NCI)
